Over roughly 18,000 sequences, “log2 normalized intensity” has its median near 0.36; the highest 2% begin near 7.3. The entries come from a sample that favours the highest values as a whole.
Biological target: T1, HNF4alpha8 (COS-7 nuclear extract) (Homo sapiens, UniProt P41235-5 1-452)
T1 sequence: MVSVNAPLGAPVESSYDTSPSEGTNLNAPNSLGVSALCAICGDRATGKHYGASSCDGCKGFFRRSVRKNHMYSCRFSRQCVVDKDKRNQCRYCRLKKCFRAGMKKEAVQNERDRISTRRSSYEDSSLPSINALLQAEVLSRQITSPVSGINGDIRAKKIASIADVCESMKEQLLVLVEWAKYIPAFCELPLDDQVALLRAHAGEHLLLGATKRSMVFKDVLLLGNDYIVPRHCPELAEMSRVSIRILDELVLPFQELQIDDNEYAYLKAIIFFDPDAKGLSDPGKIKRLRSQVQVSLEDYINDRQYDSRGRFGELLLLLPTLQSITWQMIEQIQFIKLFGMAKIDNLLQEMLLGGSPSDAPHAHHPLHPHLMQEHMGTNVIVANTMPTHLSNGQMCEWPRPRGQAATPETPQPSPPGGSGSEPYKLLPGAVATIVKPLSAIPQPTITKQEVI
Test: protein-binding microarray; COS-7 nuclear extract on double-stranded Agilent 4x180k PBM; binding buffer, salt, pH and temperature not given in the material; high values mean tight binding
Conditions: chain copies: 2; label: 3' end of strand 1 on the slide; dsDNA, one strand shown
Procedure, shortened: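 COS-7 cells were transiently transfected by CaPO4 with an expression vector for a human HNF4α isoform, and nuclear extracts were prepared from them. The extracts were applied to a custom Agilent SurePrint G3 4x180k array of double-stranded ~60-nt oligonucleotides, with ~44,000 test sequences spotted in quadruplicate. An Agilent G2565CA scanner imaged bound HNF4α at 2-µm resolution. Binding signal is the background-corrected, normalized gProcessedSignal from Agilent software.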

| Sequence | binding signal [log2 normalized intensity] |
| --- | --- |
| TTATGCAGACCTTTGCCCTTTGTTTACATAGCCTAGGGAGATTAGAGTATCGGTCGA | 5.95 |
| GACCTTTATATGTCCACCTTATCTAATGCCGCCTAGGGAGATTAGAGTATCGGTCGA | 2.22 |
| TGAGCACATTCTTCAATATCAGTGGCACTCGCCTAGGGAGATTAGAGTATCGGTCGA | 0.295 |
| AAACTTCCACTAACTTGAGTGTGCACCCTGGCCTAGGGAGATTAGAGTATCGGTCGA | 1.93 |
| ACCCCTCCACTGGACAGCAGCTACATAAGGGCCTAGGGAGATTAGAGTATCGGTCGA | 1.83 |
| TTAGGATGACCTTTAGATTCTTACAGGCAAGCCTAGGGAGATTAGAGTATCGGTCGA | 4.57 |
| GCTTATCTGGGAGGGGGAGGTTTTGTGTCTGCCTAGGGAGATTAGAGTATCGGTCGA | 0.884 |
| CTGGCTTTCATTCCACTGACTTGCAACCTTGCCTAGGGAGATTAGAGTATCGGTCGA | 1.09 |
| GTGGCTACCTGTGCAGATATTTAACCTTTGGCCTAGGGAGATTAGAGTATCGGTCGA | 4.61 |
| CTTGTCTTATCAGCAGGGTCTTTTTGACCTGCCTAGGGAGATTAGAGTATCGGTCGA | 4.79 |
| TTTTTGAGATGGAATCTTGCCCTGTCGCCCGCCTAGGGAGATTAGAGTATCGGTCGA | 3.19 |
| ATCTCAGCTCACTGTAACCTTTGCCCCCCTGCCTAGGGAGATTAGAGTATCGGTCGA | 9.22 |
| AGATAAGACAAGCTCTGTTTGTTTTGTTACGCCTAGGGAGATTAGAGTATCGGTCGA | 1.26 |
| TTTCTGCTCTCAACTAGAGATAAACTTTTGGCCTAGGGAGATTAGAGTATCGGTCGA | 0.481 |
| CACTGGGCTGATGACCTTTGACTGAGATGGGCCTAGGGAGATTAGAGTATCGGTCGA | 5.81 |
| CCAACAGGTGAAGACATGCTGGTGTGTGATGCCTAGGGAGATTAGAGTATCGGTCGA | 0.875 |
| TTACAGTGTGAATCTCCAACAAGGCAGGAGGCCTAGGGAGATTAGAGTATCGGTCGA | -0.531 |
| GGGTCATGCTGGTCTCCTTGCCCCACCCCCGCCTAGGGAGATTAGAGTATCGGTCGA | 5.73 |
| TTTTCCACCCTCCCCTCCCCCTCCTCCCCTGCCTAGGGAGATTAGAGTATCGGTCGA | 7.22 |
| TTGAATTCCTTCTTCTTCTGGGGACTTCGGGCCTAGGGAGATTAGAGTATCGGTCGA | 2.16 |
| GCCTCTTTATCTCCTCCCCTTGAGACTTTAGCCTAGGGAGATTAGAGTATCGGTCGA | 2.97 |
| ATCCACCCATCCAAAGGTCAGCAATCTCAAGCCTAGGGAGATTAGAGTATCGGTCGA | 3.45 |

| Sequence | binding signal [log2 normalized intensity] |
| --- | --- |
| TTCCGCGGACGTGTTCCCACAGTGCCCTCTGCCTAGGGAGATTAGAGTATCGGTCGA | 3.77 |
| TACTGGGGATGGACTTTGGCCCTCAGCCCAGCCTAGGGAGATTAGAGTATCGGTCGA | 9.48 |
| TCTTATGTCCCTCCTGACCTTTGGACTTGAGCCTAGGGAGATTAGAGTATCGGTCGA | 10.6 |
| GGACTTGGTAAAGTCAATAATCTAGAAACCGCCTAGGGAGATTAGAGTATCGGTCGA | 0.338 |
| GTGCTGGTACATAGCAGGGGTTAGGTAAACGCCTAGGGAGATTAGAGTATCGGTCGA | -0.36 |
| GGACAAAGTTCGTGGAAAGTGGAAGAATGGGCCTAGGGAGATTAGAGTATCGGTCGA | 0.952 |
| CCTGCACACCTGCCTTTGATCAGGGACCTTGCCTAGGGAGATTAGAGTATCGGTCGA | 1.97 |
| TTTGGAATTTGACCTCATTTGCTCCCAGTGGCCTAGGGAGATTAGAGTATCGGTCGA | 4.58 |
| TGGACTTTGAACCTCTCTTCTTTTTCGTCTGCCTAGGGAGATTAGAGTATCGGTCGA | 7.42 |
| GCTTGTTCTCTCCCCCAACCCCACCTTCATGCCTAGGGAGATTAGAGTATCGGTCGA | 4.61 |
| ATGTGCCCTTTGTACCTGGGGCAAACATCAGCCTAGGGAGATTAGAGTATCGGTCGA | 5.3 |
| ATGCTATCTCCCAGTTCTTTTGACCTTTGCGCCTAGGGAGATTAGAGTATCGGTCGA | 8.5 |
| TGTTTGAGTTCCAAAGTCCATGTTCATAACGCCTAGGGAGATTAGAGTATCGGTCGA | 5.66 |
| GGGATGGACTTTGGCCCTCAGCCCAATGTGGCCTAGGGAGATTAGAGTATCGGTCGA | 7.1 |
| TCAGATAGCTTTAGCCGGACTTTGTCCTTTGCCTAGGGAGATTAGAGTATCGGTCGA | 8.54 |
| TTAGCTATTTGACCTTCGGCCTCAATTATAGCCTAGGGAGATTAGAGTATCGGTCGA | 7.29 |
| GCCACGGTCAGCAATGTGGACTTTGTCCTGGCCTAGGGAGATTAGAGTATCGGTCGA | 10.2 |
| GCCATCTGGTGGACTTTGCTCTGCTCATTTGCCTAGGGAGATTAGAGTATCGGTCGA | 7.25 |
| CCTACCAGTATGCAATGTTAGTCTGGGAAAGCCTAGGGAGATTAGAGTATCGGTCGA | -0.0207 |
| CTGACCTCAAGTGACCTTTGACCTCTGGCCGCCTAGGGAGATTAGAGTATCGGTCGA | 11.2 |
| GGTTGCCCAGGGAGAGCTGGACTTTCATCTGCCTAGGGAGATTAGAGTATCGGTCGA | 5.54 |
| GCTGACCTTTGGTCTAAACCTACTTAGATCGCCTAGGGAGATTAGAGTATCGGTCGA | 4.73 |

| Sequence | binding signal [log2 normalized intensity] |
| --- | --- |
| CCTTTGGACTGTGACCCCACCTCTCAGACAGCCTAGGGAGATTAGAGTATCGGTCGA | 5.4 |
| CTTCAAGTCAGTCAAAATGAATAGTCCTTTGCCTAGGGAGATTAGAGTATCGGTCGA | 0.855 |
| TAACGGTGAGGGAGGAGACTTTGACCTCTGGCCTAGGGAGATTAGAGTATCGGTCGA | 7.45 |
| GCTAAAAGTTGAATTCTTGACTTTGGACTTGCCTAGGGAGATTAGAGTATCGGTCGA | 6.55 |
| CCACTGGTGTAAGCTCTGGAGTCCAAAGGTGCCTAGGGAGATTAGAGTATCGGTCGA | 4.54 |
| TATTCAGTCCCCCATCCCAGAGGTCAAACTGCCTAGGGAGATTAGAGTATCGGTCGA | 5.57 |
| ATGGAAGGACCTTGGACTGAAGACTGGAACGCCTAGGGAGATTAGAGTATCGGTCGA | 3.17 |
| GCCACCCATCAGTGGACTTTGACCTTGTTTGCCTAGGGAGATTAGAGTATCGGTCGA | 10.8 |
| GGACTAAGAATTGCTCAACCTGGACCTCATGCCTAGGGAGATTAGAGTATCGGTCGA | 1.89 |
| GCACATGGCATGATCCCTGACTCATAGCTCGCCTAGGGAGATTAGAGTATCGGTCGA | -0.946 |
| CCTTCCCTTTCATGTTGAACGTCTTCAGAAGCCTAGGGAGATTAGAGTATCGGTCGA | 1.35 |
| TGTTTGTTTTGAGATAGGGTCTTGCTTTGTGCCTAGGGAGATTAGAGTATCGGTCGA | 1.3 |
| AAGCAAACAAAACACGGACTTTGAAGCTCCGCCTAGGGAGATTAGAGTATCGGTCGA | 3 |
| GCAGCTCTTTACAAAGCCCATGCTGGACCCGCCTAGGGAGATTAGAGTATCGGTCGA | 4.69 |
| GAGTTTAAATGACCTCTGCCCTTCCACCCAGCCTAGGGAGATTAGAGTATCGGTCGA | 5.16 |
| TCTAACATTTTTGACCTTCAGCATCTTCAAGCCTAGGGAGATTAGAGTATCGGTCGA | 3.81 |
| TCAGCCTTCTCCGCGGCGGGCCCTCGACCTGCCTAGGGAGATTAGAGTATCGGTCGA | 0.757 |
| TGCTAGAGTACTTGGACTTTAACCTTTAGAGCCTAGGGAGATTAGAGTATCGGTCGA | 9.71 |
| GAGTTGGAGAAGAGCAAAGATCATCTGGTGGCCTAGGGAGATTAGAGTATCGGTCGA | 1.45 |
| TCCTCAGGGAATTTCTAGGTTTGATCTTTGGCCTAGGGAGATTAGAGTATCGGTCGA | 3.49 |
| TATTCCTTGTCCTTGACCCTTCCTCCCATTGCCTAGGGAGATTAGAGTATCGGTCGA | 4.01 |
| AGGTACTAAGAGATTTGAATATGTACATGGGCCTAGGGAGATTAGAGTATCGGTCGA | 0.942 |

| Sequence | binding signal [log2 normalized intensity] |
| --- | --- |
| GTGGACTTTGCCTGCCCATCCCGTGGACTCGCCTAGGGAGATTAGAGTATCGGTCGA | 4.49 |
| AGTGAGCCAAGGTACCCTGGCTTGTAATTCGCCTAGGGAGATTAGAGTATCGGTCGA | -0.844 |
| AGCTACTAGCAAATCTGCCCAACCTTTGCCGCCTAGGGAGATTAGAGTATCGGTCGA | 2.1 |
| TGCACTTTACGTAAGATAAGGTGAACATACGCCTAGGGAGATTAGAGTATCGGTCGA | 1.09 |
| TACTTAGTGTTTTATGTGTATTTACTTATTGCCTAGGGAGATTAGAGTATCGGTCGA | 1.74 |
| CAGGAGTCGGGAGGTAGGGGTGGCGGGTTGGCCTAGGGAGATTAGAGTATCGGTCGA | 0.403 |
| TTTATTTGAAGAAATGGTGGACTTTGTAGCGCCTAGGGAGATTAGAGTATCGGTCGA | 6.52 |
| CAGTTGACCTTTGAACACCACAAGTTTGAAGCCTAGGGAGATTAGAGTATCGGTCGA | 6.74 |
| ACAGCAGTGGACTTTGACCTTGGCACTGAAGCCTAGGGAGATTAGAGTATCGGTCGA | 9.68 |
| AACATGTAAATATGACCTTTGCTTTTCAAGGCCTAGGGAGATTAGAGTATCGGTCGA | 5.13 |
| TATTTACATACCTTAGGCTGTGCATATTGGGCCTAGGGAGATTAGAGTATCGGTCGA | 0.994 |
| AAGATAATGGGTCCGAAGGTCAGCTGACCAGCCTAGGGAGATTAGAGTATCGGTCGA | 5.57 |
| CTTCTCCGCGGCGGGCCCTCGACCTTTGCCGCCTAGGGAGATTAGAGTATCGGTCGA | 5.8 |
| CCACCTGGAATGTGCTCCCGACTGCTCCACGCCTAGGGAGATTAGAGTATCGGTCGA | 0.00529 |
| GAAGCTGGTAGCATGGCTCAGTCCAAGTCCGCCTAGGGAGATTAGAGTATCGGTCGA | 0.896 |
| CCGTCTCTCACCAAATCCCTGCCCACATCCGCCTAGGGAGATTAGAGTATCGGTCGA | 2.23 |
| TTGCCTAACTGCTGCATGTCATGACCTTCAGCCTAGGGAGATTAGAGTATCGGTCGA | 3.69 |
| AGTCACACACACCTGTGTCCCCCAGGTCCAGCCTAGGGAGATTAGAGTATCGGTCGA | 3.56 |
| AGAAGGAAAAGGCCTGACCTTTGCCCTCTGGCCTAGGGAGATTAGAGTATCGGTCGA | 10.4 |

Reference: publication PMC10726135, “HNF4α isoforms regulate the circadian balance between carbohydrate and lipid metabolism in the liver”
